Drawing on ChEMBL document CHEMBL1961873, “Compounds: GSK PKIS; Assays: Nanosyn kinase panel” (2012), this text covers inhibition for 9 molecules.

Each structure is given as a SMILES string.

Experiment [1] deals with T1, Ephrin type-B receptor 2 (Homo sapiens) (UniProt P29323).
T1 sequence (whole entry): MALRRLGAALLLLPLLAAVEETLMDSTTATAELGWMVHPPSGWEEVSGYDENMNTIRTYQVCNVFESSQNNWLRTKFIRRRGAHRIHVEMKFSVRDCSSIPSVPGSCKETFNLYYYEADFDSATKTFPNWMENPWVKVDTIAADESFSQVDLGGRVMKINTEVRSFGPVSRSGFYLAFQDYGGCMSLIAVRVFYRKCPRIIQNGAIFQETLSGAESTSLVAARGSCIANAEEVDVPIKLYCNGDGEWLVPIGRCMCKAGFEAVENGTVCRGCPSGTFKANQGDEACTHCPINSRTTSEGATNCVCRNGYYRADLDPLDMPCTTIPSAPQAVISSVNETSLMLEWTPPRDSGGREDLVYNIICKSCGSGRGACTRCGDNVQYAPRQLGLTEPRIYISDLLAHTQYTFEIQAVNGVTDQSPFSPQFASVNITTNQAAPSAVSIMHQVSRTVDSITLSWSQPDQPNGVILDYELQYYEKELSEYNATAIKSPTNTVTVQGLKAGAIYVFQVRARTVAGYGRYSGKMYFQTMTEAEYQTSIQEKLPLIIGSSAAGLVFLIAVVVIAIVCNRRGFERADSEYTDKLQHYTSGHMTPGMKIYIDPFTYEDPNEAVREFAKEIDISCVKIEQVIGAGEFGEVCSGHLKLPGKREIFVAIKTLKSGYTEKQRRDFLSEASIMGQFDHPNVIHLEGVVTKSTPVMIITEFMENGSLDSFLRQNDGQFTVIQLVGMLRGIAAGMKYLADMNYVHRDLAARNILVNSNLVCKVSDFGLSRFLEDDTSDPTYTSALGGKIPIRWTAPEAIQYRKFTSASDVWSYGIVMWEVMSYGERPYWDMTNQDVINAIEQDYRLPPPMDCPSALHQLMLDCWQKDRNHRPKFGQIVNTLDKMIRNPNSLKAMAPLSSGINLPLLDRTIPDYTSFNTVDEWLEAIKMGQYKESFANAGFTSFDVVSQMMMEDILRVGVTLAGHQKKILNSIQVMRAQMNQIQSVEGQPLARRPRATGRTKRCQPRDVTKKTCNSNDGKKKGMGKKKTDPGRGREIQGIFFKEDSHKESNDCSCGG
The settings on record: at 1 µM.

Experiment [2] concerns the target T2, Ephrin type-B receptor 3 (Homo sapiens) (UniProt P54753).
T2 sequence (whole entry): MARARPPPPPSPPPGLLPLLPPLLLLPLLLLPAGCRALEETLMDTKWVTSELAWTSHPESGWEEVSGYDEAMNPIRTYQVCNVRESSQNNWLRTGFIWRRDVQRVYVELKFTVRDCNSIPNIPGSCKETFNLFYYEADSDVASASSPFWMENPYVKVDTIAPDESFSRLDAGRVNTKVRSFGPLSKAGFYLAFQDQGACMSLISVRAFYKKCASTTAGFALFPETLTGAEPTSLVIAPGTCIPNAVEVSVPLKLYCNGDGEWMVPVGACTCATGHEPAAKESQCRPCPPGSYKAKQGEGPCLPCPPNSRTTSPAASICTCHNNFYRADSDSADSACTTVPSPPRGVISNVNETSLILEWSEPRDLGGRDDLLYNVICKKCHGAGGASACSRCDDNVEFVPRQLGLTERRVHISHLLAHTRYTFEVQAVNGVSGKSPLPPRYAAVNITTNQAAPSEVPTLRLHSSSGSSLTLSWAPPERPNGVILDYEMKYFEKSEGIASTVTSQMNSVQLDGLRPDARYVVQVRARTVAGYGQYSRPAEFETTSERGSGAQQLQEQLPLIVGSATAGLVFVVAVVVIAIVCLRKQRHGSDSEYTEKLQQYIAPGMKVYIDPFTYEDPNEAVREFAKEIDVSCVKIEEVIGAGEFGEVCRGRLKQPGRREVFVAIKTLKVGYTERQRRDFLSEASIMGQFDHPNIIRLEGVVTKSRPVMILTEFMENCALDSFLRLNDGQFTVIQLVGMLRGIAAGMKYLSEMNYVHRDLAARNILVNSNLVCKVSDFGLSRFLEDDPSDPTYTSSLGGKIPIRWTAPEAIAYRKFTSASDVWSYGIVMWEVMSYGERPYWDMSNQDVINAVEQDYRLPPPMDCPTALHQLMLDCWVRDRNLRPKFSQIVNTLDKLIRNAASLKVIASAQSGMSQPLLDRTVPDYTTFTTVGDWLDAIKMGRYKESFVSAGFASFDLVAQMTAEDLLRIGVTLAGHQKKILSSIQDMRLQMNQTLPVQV
The settings on record: at 0.1 µM.

In experiment [3] the target is T2, Ephrin type-B receptor 3 (Homo sapiens). The settings on record: at 1 µM.
Experiment [4] deals with T3, Ephrin type-B receptor 4 (Homo sapiens) (UniProt P54760).
T3 sequence (whole entry): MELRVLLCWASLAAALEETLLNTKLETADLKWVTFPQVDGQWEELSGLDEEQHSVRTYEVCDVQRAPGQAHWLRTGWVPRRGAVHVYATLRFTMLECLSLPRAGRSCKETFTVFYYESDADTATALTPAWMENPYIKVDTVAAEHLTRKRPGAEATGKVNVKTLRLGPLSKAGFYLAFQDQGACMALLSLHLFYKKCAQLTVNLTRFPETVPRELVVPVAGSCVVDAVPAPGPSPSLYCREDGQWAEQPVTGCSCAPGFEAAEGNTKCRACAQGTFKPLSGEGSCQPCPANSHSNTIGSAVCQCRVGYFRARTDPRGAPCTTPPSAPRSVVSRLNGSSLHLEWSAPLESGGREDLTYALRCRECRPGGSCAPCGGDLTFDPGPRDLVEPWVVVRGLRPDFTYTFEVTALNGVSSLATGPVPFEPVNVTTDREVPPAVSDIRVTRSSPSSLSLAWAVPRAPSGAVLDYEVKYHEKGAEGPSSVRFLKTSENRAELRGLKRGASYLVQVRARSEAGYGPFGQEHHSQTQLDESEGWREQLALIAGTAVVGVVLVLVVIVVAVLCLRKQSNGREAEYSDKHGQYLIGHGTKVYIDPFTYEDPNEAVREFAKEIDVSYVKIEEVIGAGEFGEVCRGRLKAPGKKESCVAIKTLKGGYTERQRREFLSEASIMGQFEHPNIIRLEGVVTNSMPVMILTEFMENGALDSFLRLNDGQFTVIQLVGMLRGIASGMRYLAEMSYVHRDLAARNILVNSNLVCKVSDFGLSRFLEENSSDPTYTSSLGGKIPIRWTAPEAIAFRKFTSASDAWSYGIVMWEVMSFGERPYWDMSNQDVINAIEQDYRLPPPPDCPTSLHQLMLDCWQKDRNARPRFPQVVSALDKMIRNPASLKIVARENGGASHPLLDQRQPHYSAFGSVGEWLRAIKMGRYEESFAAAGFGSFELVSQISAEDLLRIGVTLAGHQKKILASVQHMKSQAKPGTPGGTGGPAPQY
Particulars: at 0.1 µM.

Experiment [5] addresses T3, Ephrin type-B receptor 4 (Homo sapiens). Particulars: at 1 µM.
Experiment [6] has as its target Receptor tyrosine-protein kinase erbB-2 (Homo sapiens) (UniProt P04626). Particulars: at 0.1 µM.
For experiment [7] the target is unchanged. Particulars: at 1 µM.
Experiment [8] concerns the target Receptor tyrosine-protein kinase erbB-4 (Homo sapiens) (UniProt Q15303). Particulars: at 0.1 µM.
The target is the same in experiment [9]. Particulars: at 1 µM.
Experiment [10] deals with Tyrosine-protein kinase Fer (Homo sapiens) (UniProt P16591). The settings on record: at 0.1 µM.
Sequence of Tyrosine-protein kinase Fer (Homo sapiens) (P16591 whole entry, looked up): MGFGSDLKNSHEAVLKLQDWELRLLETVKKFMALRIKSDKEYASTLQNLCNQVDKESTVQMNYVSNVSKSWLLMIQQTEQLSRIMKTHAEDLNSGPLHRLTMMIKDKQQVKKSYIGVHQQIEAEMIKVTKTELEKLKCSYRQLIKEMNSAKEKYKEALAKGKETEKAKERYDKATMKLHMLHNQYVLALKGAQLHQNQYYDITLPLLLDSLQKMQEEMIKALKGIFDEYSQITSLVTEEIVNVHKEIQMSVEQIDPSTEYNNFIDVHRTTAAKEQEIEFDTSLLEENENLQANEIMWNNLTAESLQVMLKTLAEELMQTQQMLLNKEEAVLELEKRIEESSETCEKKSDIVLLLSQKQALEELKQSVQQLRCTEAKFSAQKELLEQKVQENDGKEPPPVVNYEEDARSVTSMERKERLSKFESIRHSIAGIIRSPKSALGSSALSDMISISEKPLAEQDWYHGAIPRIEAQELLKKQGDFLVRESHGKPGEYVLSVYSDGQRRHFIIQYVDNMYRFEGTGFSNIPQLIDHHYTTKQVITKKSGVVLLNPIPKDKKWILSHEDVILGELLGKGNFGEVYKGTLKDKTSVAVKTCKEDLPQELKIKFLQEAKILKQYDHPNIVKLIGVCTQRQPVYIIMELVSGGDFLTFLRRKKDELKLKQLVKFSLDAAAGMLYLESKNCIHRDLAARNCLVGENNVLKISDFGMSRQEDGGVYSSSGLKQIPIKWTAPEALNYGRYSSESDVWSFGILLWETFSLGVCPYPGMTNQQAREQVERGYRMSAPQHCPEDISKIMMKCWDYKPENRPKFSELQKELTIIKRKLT

Sequence of Receptor tyrosine-protein kinase erbB-4 (Homo sapiens) (Q15303 whole entry): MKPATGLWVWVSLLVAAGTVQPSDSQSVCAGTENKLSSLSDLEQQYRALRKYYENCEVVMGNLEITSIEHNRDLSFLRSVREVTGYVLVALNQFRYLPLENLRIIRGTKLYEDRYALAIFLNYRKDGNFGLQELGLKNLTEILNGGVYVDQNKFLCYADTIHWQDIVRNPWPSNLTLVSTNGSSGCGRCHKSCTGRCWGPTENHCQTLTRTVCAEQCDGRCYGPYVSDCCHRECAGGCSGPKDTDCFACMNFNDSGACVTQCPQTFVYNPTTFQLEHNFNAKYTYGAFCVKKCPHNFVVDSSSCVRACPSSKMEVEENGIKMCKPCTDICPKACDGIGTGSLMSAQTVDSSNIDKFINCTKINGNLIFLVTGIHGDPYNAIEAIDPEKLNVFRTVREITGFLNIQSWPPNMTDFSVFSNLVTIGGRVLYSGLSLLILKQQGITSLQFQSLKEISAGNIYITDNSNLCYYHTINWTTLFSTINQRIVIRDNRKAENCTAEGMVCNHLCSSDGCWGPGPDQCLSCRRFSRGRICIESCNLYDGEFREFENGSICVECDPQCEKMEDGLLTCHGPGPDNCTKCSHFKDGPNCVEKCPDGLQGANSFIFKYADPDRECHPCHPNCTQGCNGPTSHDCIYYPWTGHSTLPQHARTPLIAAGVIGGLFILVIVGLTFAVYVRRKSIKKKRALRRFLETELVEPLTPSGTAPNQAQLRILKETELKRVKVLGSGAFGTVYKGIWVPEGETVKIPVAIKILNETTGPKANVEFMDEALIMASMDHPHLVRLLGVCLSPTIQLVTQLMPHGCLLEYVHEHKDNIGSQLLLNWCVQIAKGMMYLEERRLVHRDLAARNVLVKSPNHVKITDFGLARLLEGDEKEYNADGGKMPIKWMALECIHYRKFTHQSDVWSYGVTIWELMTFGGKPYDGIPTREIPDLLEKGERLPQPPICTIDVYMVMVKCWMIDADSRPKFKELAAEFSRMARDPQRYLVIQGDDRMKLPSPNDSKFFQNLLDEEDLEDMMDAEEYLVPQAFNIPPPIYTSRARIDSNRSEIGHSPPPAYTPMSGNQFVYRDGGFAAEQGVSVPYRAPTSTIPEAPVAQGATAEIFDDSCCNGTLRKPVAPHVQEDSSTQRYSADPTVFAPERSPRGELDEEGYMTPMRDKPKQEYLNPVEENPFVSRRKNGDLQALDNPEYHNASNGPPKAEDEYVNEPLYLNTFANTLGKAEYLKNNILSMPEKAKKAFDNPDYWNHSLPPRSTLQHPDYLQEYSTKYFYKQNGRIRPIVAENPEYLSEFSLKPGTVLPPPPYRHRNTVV
Sequence of Receptor tyrosine-protein kinase erbB-2 (Homo sapiens) (P04626 whole entry): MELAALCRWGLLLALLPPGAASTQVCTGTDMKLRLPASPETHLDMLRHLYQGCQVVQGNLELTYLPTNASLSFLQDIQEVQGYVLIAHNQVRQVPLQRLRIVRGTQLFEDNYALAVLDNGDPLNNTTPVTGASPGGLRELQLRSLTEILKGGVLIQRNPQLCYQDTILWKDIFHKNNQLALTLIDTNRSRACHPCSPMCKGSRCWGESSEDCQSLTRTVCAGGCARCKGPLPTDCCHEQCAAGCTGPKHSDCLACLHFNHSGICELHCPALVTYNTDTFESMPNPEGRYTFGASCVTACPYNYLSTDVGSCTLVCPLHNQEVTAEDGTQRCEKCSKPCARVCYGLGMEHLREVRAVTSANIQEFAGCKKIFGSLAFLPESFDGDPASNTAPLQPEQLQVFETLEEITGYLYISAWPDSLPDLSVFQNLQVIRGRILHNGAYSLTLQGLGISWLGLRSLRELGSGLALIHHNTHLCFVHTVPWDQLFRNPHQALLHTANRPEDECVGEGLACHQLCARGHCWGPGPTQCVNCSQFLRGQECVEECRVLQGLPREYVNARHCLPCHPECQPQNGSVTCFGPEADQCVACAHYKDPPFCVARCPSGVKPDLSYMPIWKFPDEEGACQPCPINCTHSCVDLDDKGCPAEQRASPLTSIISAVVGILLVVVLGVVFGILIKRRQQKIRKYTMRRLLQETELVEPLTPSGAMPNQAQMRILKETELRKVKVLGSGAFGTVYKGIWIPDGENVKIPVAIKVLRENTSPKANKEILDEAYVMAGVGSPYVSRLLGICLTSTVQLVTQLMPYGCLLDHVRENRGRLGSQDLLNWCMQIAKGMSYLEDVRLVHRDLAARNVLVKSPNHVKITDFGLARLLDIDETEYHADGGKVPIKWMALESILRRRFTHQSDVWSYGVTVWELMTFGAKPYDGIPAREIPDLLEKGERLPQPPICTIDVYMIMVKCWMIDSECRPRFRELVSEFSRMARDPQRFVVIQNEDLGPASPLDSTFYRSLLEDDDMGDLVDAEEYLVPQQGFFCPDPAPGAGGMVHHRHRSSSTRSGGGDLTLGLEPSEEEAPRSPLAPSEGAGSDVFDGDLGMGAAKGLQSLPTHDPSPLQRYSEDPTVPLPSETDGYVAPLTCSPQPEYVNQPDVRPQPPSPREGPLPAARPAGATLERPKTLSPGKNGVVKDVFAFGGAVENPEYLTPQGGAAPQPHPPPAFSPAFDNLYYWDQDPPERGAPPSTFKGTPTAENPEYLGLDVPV

As a reminder, the inhibition is the drop in the measured response relative to a control, in per cent. Consider `CCS(=O)(=O)c1ccc(OC)c(Nc2nccc(N(C)c3ccc4c(C)n[nH]c4c3)n2)c1`, for which the inhibition stood at 43.6% in experiment [1]; 2.23% in experiment [2]; 6.04% in experiment [3]; 17.4% in experiment [4]; 65.8% in experiment [5]; 7.28% in experiment [6]. Also, the inhibition in experiment [7] came to 13.4%; in experiment [8], 18.5%; in experiment [9] it was 60.5%; in experiment [10], 2.69%.

With `CN(C)c1cc2c(Nc3ccc4c(cnn4Cc4ccccc4)c3)ncnc2cn1`, the inhibition was determined as 0.46% in experiment [1]; 4.69% in experiment [2]; 1.55% in experiment [3]; 0.91% in experiment [4]; 2.11% in [5]; 53.4% in experiment [6]. The inhibition in [7] was determined as 86.6%; in [8] it was 91.1%; in experiment [9], 94.6%; in experiment [10] it was 1.79%.

`Cc1ccc(C(=O)NC2CC2)cc1-c1ccc2[nH]ncc2c1`: the inhibition in experiment [1] is -4.6%; in [2], -8.95%; in [3], -5.96%; in experiment [4], -2.42%; in experiment [5], -0.31%; in experiment [6], -5.76%. For the same molecule, the inhibition in experiment [7] is -4.83%; in experiment [10], -2.95%.

As to `NS(=O)(=O)c1cccc(Nc2cc(-c3ccc(F)cc3)n[nH]2)c1`, the inhibition in experiment [1] turned out to be 10.6%; in experiment [2], 3.94%; in experiment [3], 2.26%; in experiment [4], 0.66%; in experiment [5] it was 3.57%; in experiment [6], 1.6%. For the same molecule, the inhibition was determined as 6.2% in experiment [7], 5.56% in experiment [8], 11.3% in experiment [9] and 5.3% in experiment [10].

Turning to `Cc1ccc(Nc2ccnc(Nc3cccc(C(N)=O)c3)n2)cc1O`, the inhibition was 38.6% in experiment [1]; 0.29% in experiment [2]; -0.39% in [3]; 2.22% in [4]; 29.1% in experiment [5]; 2.41% in experiment [6]. Further, the inhibition in experiment [7] was 5.7%; in experiment [8], 6.84%; in experiment [9], 20.2%; in experiment [10], 4.75%.

In the case of `CS(=O)(=O)Nc1cccc(-c2ccc3c(NC(=O)C4CC4)n[nH]c3c2)c1`, the inhibition is 4.48% in experiment [2]; -3.94% in experiment [3]; 0.62% in experiment [4]; 0.5% in experiment [5]; 0.54% in experiment [6]; -4.31% in experiment [7]. The inhibition is 6.04% in experiment [8], 8.34% in experiment [9] and -0.81% in experiment [10].

Regarding `NS(=O)(=O)c1ccc(NC=C2C(=O)Nc3ccc4ncsc4c32)cc1`, the inhibition worked out at 26.1% in experiment [1]; 5.96% in experiment [2]; 2.98% in experiment [3]; 4.95% in experiment [4]; 12.2% in experiment [5]; 1.93% in experiment [6]. The inhibition is -0.87% in experiment [7], 17.8% in experiment [8], 11.2% in [9] and 5.32% in [10].

As for `CC(C)c1ccc(Nc2nccc(-c3cnn4ncccc34)n2)cc1`, the inhibition in experiment [1] was 14.4%; in experiment [2], 6.52%; in experiment [3], 2.55%; in [4], 4.64%; in experiment [5] it was 2.76%; in experiment [6], 0.95%. The inhibition was found to be 3.22% in experiment [7], 8.58% in [8], 11.6% in [9] and 5.74% in experiment [10].

For the molecule `CN(C)C(=O)O[C@@H]1CN[C@@H](C#Cc2cc3ncnc(Nc4ccc(OCc5cccc(F)c5)c(Cl)c4)c3s2)C1`, the inhibition in experiment [1] was -1.82%; in experiment [2], 2.5%; in [3] it was -1.81%; in [4], 1.64%; in experiment [5], 3.64%; in [6] it was -1.37%. The inhibition worked out at 27.1% in [7], 107% in experiment [8], 130% in [9] and 0.75% in experiment [10].
